Results taken from PubChem BioAssay (NCI).
Values joined by “and” are separate entries in the source; they are usually repeats but may differ in a detail not shown here. Equal values may be shown once. About 79,000 compounds went through this panel and 15% of them were active in at least one assay; those are over-represented in the sample as a whole. Unmarked numbers belong to inactive results. Active and inactive are the calls of the source. No stated cut-off is given here; in the data, active means growth inhibition above about 70%; inactive means the rest.

Legend:
[1] = NCI Yeast Anticancer Drug Screen. Data for the rad50 strain (AID 155);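 further: 0% = growth of vehicle-only cultures of the same strain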; conditions: S. cerevisiae rad50 strain growth inhibition, active compounds read high; at 50.0 µM unless noted
Outline: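 Cells are treated with compound, grown, and their growth is then scored against vehicle-only cultures of the same repair-deficient yeast strain.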

[2] = NCI Yeast Anticancer Drug Screen. Data for the mec2-1 strain (AID 157); conditions: S. cerevisiae mec2-1 strain, active compounds read high; at 50.0 µM unless noted
Outline: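 Mutant yeast (mec2-1) grown with compound; growth inhibition relative to vehicle control reported.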

[3] = NCI Yeast Anticancer Drug Screen. Data for the sgs1 mgt1 strain (AID 161);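 further: 0% = growth of cultures given vehicle only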; conditions: S. cerevisiae sgs1 mgt1 strain, active compounds read high; at 50.0 µM unless noted
Outline: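 Percent growth inhibition was derived by comparing compound-exposed mutant yeast with vehicle-exposed cultures. The strain carries alterations in DNA damage repair.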

[4] = NCI Yeast Anticancer Drug Screen. Data for the cln2 rad14 strain (AID 165);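 further: 0% = growth equal to vehicle treated cultures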; conditions: S. cerevisiae cln2 rad14 strain, active compounds read high; at 50.0 µM unless noted
Outline: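 Readout is yeast growth inhibition versus vehicle-treated controls, using a strain with cln2 and rad14 alterations exposed to compound.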

[5] = NCI Yeast Anticancer Drug Screen. Data for the bub3 strain (AID 167); conditions: S. cerevisiae bub3 mutant strain, active compounds read high; at 50.0 µM unless noted
Outline: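 Part of a panel of yeast mutants defective in DNA damage repair or cell cycle regulation. Each strain is grown with compound, and inhibition is calculated relative to solvent-treated cultures.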

[6] = NCI Yeast Anticancer Drug Screen. Data for the mlh1 rad18 strain (AID 175); conditions: S. cerevisiae mlh1 rad18 strain growth inhibition, active compounds read high; at 50.0 µM unless noted
Outline: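 Genetically defined yeast (DNA repair-deficient) exposed to compounds; growth inhibition determined relative to vehicle.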

CCCCCCCCCCCCCCCC(=O)c1ccccc1
growth inhibition [1]: 33.2%
growth inhibition [2]: 27.2%
growth inhibition [3]: 28.4%
growth inhibition [4]: 52.6%
growth inhibition [5]: 21.1%
growth inhibition [6]: 42.5%

Cc1cc(C)c2nccc(NCCCN(C)C)c2c1[N+](=O)[O-]
growth inhibition [1]: 5.65%
growth inhibition [2]: 5%
growth inhibition [3]: -1.8%
growth inhibition [4]: 5.35%
growth inhibition [5]: -10.8%
growth inhibition [6]: -78.5%

CCOC(=O)c1ccc(NC2Oc3cc4c(cc3C(c3cc(OC)c(OC)c(OC)c3)C2C)OCO4)cc1 (centres undefined)
growth inhibition [1]: -1.6%
growth inhibition [2]: -15.5%
growth inhibition [3]: -2.65%
growth inhibition [4]: 11.4%
growth inhibition [5]: -9.8%
growth inhibition [6]: -9.55%

CCC(O)(c1ccccc1)C(O)(CC)c1ccccc1 (centres undefined)
growth inhibition [1]: 15.8%
growth inhibition [2]: 8.9%
growth inhibition [3]: -2.05%
growth inhibition [4]: 22.8%
growth inhibition [5]: -13%
growth inhibition [6]: 23.3%

CS(=O)(=O)OCC1OC(n2ncc(=O)[nH]c2=O)C(O)C1O (centres undefined)
growth inhibition [1]: 6.9%
growth inhibition [2]: 13.7%
growth inhibition [3]: -7.1%
growth inhibition [4]: -2.45%
growth inhibition [5]: 2.95%
growth inhibition [6]: 11%

COc1ccc(-c2nnc(N)s2)cc1OC
growth inhibition [1]: 16.4%
growth inhibition [2]: 2.7%
growth inhibition [3]: 2.8%
growth inhibition [4]: -1.6%
growth inhibition [5]: -7.05%
growth inhibition [6]: 6.35%

COc1ccc(C(C)c2cc(N=NC(N)=O)c(OC)cc2O)cc1 (centres undefined)
growth inhibition [1]: -2.7%
growth inhibition [2]: -3.6%
growth inhibition [3]: -4.1%
growth inhibition [4]: -4.25%
growth inhibition [5]: 16.9%
growth inhibition [6]: 12.7%

COS(=O)(=O)CC(O)(c1ccccc1)c1ccccc1
growth inhibition [1]: 12.7%
growth inhibition [2]: -2.3%
growth inhibition [3]: 48.8%
growth inhibition [4]: -14.6%
growth inhibition [5]: -5.8%
growth inhibition [6]: 6.05%

NC(N)=NC(N)=Nc1cc(Cl)c(Cl)cc1Cl
growth inhibition [1]: 98.2% (active)
growth inhibition [2]: 99.5% (active)
growth inhibition [3]: 99.3% (active)
growth inhibition [4]: 98.8% (active)
growth inhibition [5]: 99.2% (active)
growth inhibition [6]: 99.3% (active)

COC(=O)C1(C)C=C(Nc2ccccc2)C(=O)N1c1ccccc1 (centres undefined)
growth inhibition [1]: -3.45%
growth inhibition [2]: -19.8%
growth inhibition [3]: 6.2%
growth inhibition [4]: 21.8%
growth inhibition [5]: 23.4%
growth inhibition [6]: 2.25%

CC(O)C(=O)N(CCO)c1ccccc1 (centres undefined)
growth inhibition [1]: 13.4%
growth inhibition [2]: 1.2%
growth inhibition [3]: -5.5%
growth inhibition [4]: 3.25%
growth inhibition [5]: 2.2%
growth inhibition [6]: -21.4%

CCCCCCCC/C=C\CCCCCCCC(=O)NC(C)(C)C(=O)O
growth inhibition [1]: -16.2%
growth inhibition [2]: -15.7%
growth inhibition [3]: -9.5%
growth inhibition [4]: 62.6%
growth inhibition [5]: 32.2%
growth inhibition [6]: -36.4%

N#Cc1cc2c(N)ncnc2nc1N1CCCC1
growth inhibition [1]: -43.7%
growth inhibition [2]: -61.8%
growth inhibition [3]: -13.3%
growth inhibition [4]: -2.25%
growth inhibition [5]: 5.35%
growth inhibition [6]: -26.2%

Cn1cc(Cc2ccccc2)c(=O)[nH]c1=O
growth inhibition [1]: 6.25%
growth inhibition [2]: -4.4%
growth inhibition [3]: 2.05%
growth inhibition [4]: -34.6%
growth inhibition [5]: -4.85%
growth inhibition [6]: 7.6%

O.O.O=S(=O)(O)C(F)(F)F.[NH2-].[NH2-].[NH2-].[NH2-].[Ru+3]
growth inhibition [1]: -17.8%
growth inhibition [2]: 1.8%
growth inhibition [3]: -27%
growth inhibition [4]: -16.9%
growth inhibition [5]: -27.4%
growth inhibition [6]: -11.6%

O=[N+]([O-])c1ccc(Sc2ncnc3c2ncn3C2OC(CO)C(O)C2O)c2nonc12 (centres undefined)
growth inhibition [1]: 3.05%
growth inhibition [2]: -12.4%
growth inhibition [3]: -2.4%
growth inhibition [4]: 16.1%
growth inhibition [5]: -2.95%
growth inhibition [6]: 33.2%

COC(=O)CCc1ccco1
growth inhibition [1]: 10.6%
growth inhibition [2]: -10%
growth inhibition [3]: 3.4%
growth inhibition [4]: 2.5%
growth inhibition [5]: 6.95%
growth inhibition [6]: 12.7%

C1CCN(CCC2CCNCC2)CC1
growth inhibition [1]: -5.4%
growth inhibition [2]: -18.3%
growth inhibition [3]: -12.1%
growth inhibition [4]: 1.8%
growth inhibition [5]: 7.65%
growth inhibition [6]: -1.6%

O=C1C=CC(=O)N1c1ccnc(N2C(=O)C=CC2=O)c1
growth inhibition [1]: 21.4%
growth inhibition [2]: -1.55%
growth inhibition [3]: 6.1%
growth inhibition [4]: -7.05%
growth inhibition [5]: 11.8%
growth inhibition [6]: 10.2%

CCS(=O)(=O)C(CCCl)S(=O)(=O)CC
growth inhibition [1]: 2.45%
growth inhibition [2]: 0.9%
growth inhibition [3]: 16.4%
growth inhibition [4]: 8.55%
growth inhibition [5]: 17.4%
growth inhibition [6]: 13.9%

O=C(ON=C1C=CC(=NOC(=O)c2ccccc2)C=C1)c1ccccc1
growth inhibition [1]: 10.2%
growth inhibition [2]: -20.6%
growth inhibition [3]: 9.35%
growth inhibition [4]: 17.3%
growth inhibition [5]: 1.15%
growth inhibition [6]: 7.6%

O=C(O)CCSCCC(=O)O
growth inhibition [1]: -22.8%
growth inhibition [2]: -2.5%
growth inhibition [3]: -29.4%
growth inhibition [4]: -48.4%
growth inhibition [5]: -13.6%
growth inhibition [6]: 22.4%

Cc1ccc(OCC(=O)N2N=C(c3ccccc3)CC2(O)c2ccccc2)cc1 (centres undefined)
growth inhibition [1]: -7.6%
growth inhibition [2]: -41.9%
growth inhibition [3]: -30.6%
growth inhibition [4]: -15.6%
growth inhibition [5]: 0%
growth inhibition [6]: -24.2%

O=[N+]([O-])c1ccc(CS(=O)Cc2ccccc2)cc1 (centres undefined)
growth inhibition [1]: 10.9%
growth inhibition [2]: -18.6%
growth inhibition [3]: 1.35%
growth inhibition [4]: 0.05%
growth inhibition [5]: 6.75%
growth inhibition [6]: 31.7%

CN(C)N=Nc1ccc(/C=C/C(=O)O)cc1
growth inhibition [1]: 15.2%
growth inhibition [2]: 4.8%
growth inhibition [3]: 11.4%
growth inhibition [4]: 1.65%
growth inhibition [5]: 8.55%
growth inhibition [6]: -4.95%

CCCc1[nH]n(-c2ccccc2)c(=O)c1N=Nc1cccc(C(F)(F)F)c1
growth inhibition [1]: -10.7%
growth inhibition [2]: -1.1%
growth inhibition [3]: -7.3%
growth inhibition [4]: -12.8%
growth inhibition [5]: -5%
growth inhibition [6]: -7.95%

COc1ccc2nc3cc(Cl)ccc3c(SCC(=O)Nc3ccccc3-c3ccccc3NC(=O)CSc3c4ccc(Cl)cc4nc4ccc(OC)cc34)c2c1
growth inhibition [1]: -0.1%
growth inhibition [2]: -2.9%
growth inhibition [3]: -3.05%
growth inhibition [4]: 22.9%
growth inhibition [5]: 2.5%
growth inhibition [6]: 7.8%

Cc1ccc(S(=O)(=O)Oc2ccc(Cl)c(C)c2)cc1
growth inhibition [1]: 39.5% and -16.1%
growth inhibition [2]: 6% and -11.8%
growth inhibition [3]: 35.4% and -25.1%
growth inhibition [4]: 14.1% and -74.5%
growth inhibition [5]: 38.9% and 14.8%
growth inhibition [6]: 17.8% and 5.1%

CC(C)=CCCC(C)CCO (centres undefined)
growth inhibition [1]: -5.1%
growth inhibition [2]: -4.75%
growth inhibition [3]: -15.4%
growth inhibition [4]: 16.4%
growth inhibition [5]: -16.6%
growth inhibition [6]: 3.25%

Nc1ncnc2c1ncn2C1OC(CO)C(NC(=O)C(N)Cc2ccccc2)C1O (centres undefined)
growth inhibition [1]: 7.2%
growth inhibition [2]: -4.7%
growth inhibition [3]: -2.8%
growth inhibition [4]: -32.3%
growth inhibition [5]: 2.15%
growth inhibition [6]: -9.5%

CCCCCCCCCCCC(=O)NCc1ccc(OC(=O)CCCCCCCCCCC)c(OC)c1
growth inhibition [1]: -7.55%
growth inhibition [2]: -9.8%
growth inhibition [3]: -6.3%
growth inhibition [4]: -34.1%
growth inhibition [5]: 4.1%
growth inhibition [6]: -8.85%

CN(Cc1cnc2nc(N)nc(N)c2n1)c1ccc(C(=O)NC(CCC(=O)OCc2c(Cl)cccc2Cl)C(=O)OCc2c(Cl)cccc2Cl)cc1 (centres undefined)
growth inhibition [1]: 17.1%
growth inhibition [2]: 9.2%
growth inhibition [3]: 28.5%
growth inhibition [4]: 36.2%
growth inhibition [5]: 22.1%
growth inhibition [6]: 24.5%

CC1CCCC(CC(=O)O)(CC(=O)O)C1 (centres undefined)
growth inhibition [1]: -14.1%
growth inhibition [2]: -33.6%
growth inhibition [3]: -5.1%
growth inhibition [4]: -29.3%
growth inhibition [5]: -4.1%
growth inhibition [6]: -21.4%

S=c1[nH]nc(-c2n[nH]c3ccccc23)o1
growth inhibition [1]: 3.3%
growth inhibition [2]: 3.6%
growth inhibition [3]: 5.9%
growth inhibition [4]: -51.3%
growth inhibition [5]: -3%
growth inhibition [6]: 1.25%

COC(=O)CCSCc1ccccc1
growth inhibition [1]: 2.65%
growth inhibition [2]: 2.55%
growth inhibition [3]: -1.6%
growth inhibition [4]: -10%
growth inhibition [5]: 4.8%
growth inhibition [6]: 3.55%

O=C1CN(CCN2CC(=O)N(CN3CCOCC3)C(=O)C2)CC(=O)N1CN1CCOCC1
growth inhibition [1]: 9.55%
growth inhibition [2]: 3%
growth inhibition [3]: 2.6%
growth inhibition [4]: 3.8%
growth inhibition [5]: -16.1%
growth inhibition [6]: 83.9% (active)

O=c1[nH]c(=O)c2[nH]c(Br)nc2[nH]1
growth inhibition [1]: 2.35%
growth inhibition [2]: -4.3%
growth inhibition [3]: -12.7%
growth inhibition [4]: 0.2%
growth inhibition [5]: -8.45%
growth inhibition [6]: 3.85%

COc1cc(/C=N/NC(=O)c2ccccc2OC)ccc1O
growth inhibition [1]: 41.4%
growth inhibition [2]: 17.4%
growth inhibition [3]: 22.9%
growth inhibition [4]: 20.8%
growth inhibition [5]: 27.9%
growth inhibition [6]: 17.2%

O=C(c1ccc(Cl)cc1)N1CCC(CCCc2ccccc2)CC1
growth inhibition [1]: -2.2%
growth inhibition [2]: 3.45%
growth inhibition [3]: -4.3%
growth inhibition [4]: 5.05%
growth inhibition [5]: 12.8%
growth inhibition [6]: -3.2%
